HepG2 tox: counter-screen for TGF-b inhibitors: cytotoxicity in HepG2 cells | HepG2 CAGA-GFP viability, ATP luminescence, 18 h | Potency, µM (series often up to 46.1 µM), for the others: top-dose activity change, negative = cytotoxicity, hits mostly cytotoxic | 410,000 compounds, 0.76% hits | AID 588856; note: potency is the fitted concentration of half-maximal effect
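HepG2 CAGA-GFP cells (1000/well, DMEM with 1% FBS) received compound, then TGF-beta at 500 pg/mL final, and were incubated 18 hours at 37 degrees C. Viability was read by CellTiter-Glo luminescence. Media-only wells were set as complete cell-killing and DMSO as no toxicity.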
IL1B secr inh: inflammasome signaling inhibition, IL-1 beta readout | THP-1 LPS/ATP IL-1B secretion, AlphaLISA, 16 h; hits give low values | activity change, % at 57.5 µM | 360,000 compounds, 4.7% hits; in the data active = activity change below about -50%; inconclusive = mostly about -30% to -49%; note: % is set by controls: 0 for no effect and ±100 for the full control effect
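THP-1 cells pretreated 1 hr with compounds (up to 57.5 uM final), then stimulated with LPS (250 ng/mL final) plus ATP (1.25 mM final); secreted IL-1B measured by AlphaLISA after 16 hr, decreased signal indicating inhibition.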
DT40 TDP1 no CPT: qHTS for Inhibitors of human tyrosyl-DNA phosphodiesterase 1 (TDP1): qHTS in cells in absence of CPT. DT40 Tdp1-/- hTDP1 cells, no CPT, ATP luminescence, 48 h. Potency, µM (highest dose often 46.2 µM), for the others: top-dose activity change, negative = growth inhibition, hits mostly inhibitors. 420,000 compounds, 15% hits. AID 686978, 2013; note: potency is the fitted concentration of half-maximal effect; % is set by controls: 0 for no effect and ±100 for the full control effect; nearly all actives have a fitted effect of over 55% in size
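Chicken DT40 Tdp1-/- cells complemented with human TDP1, screened without camptothecin (DMSO vehicle only), 400 cells/well. Compounds pin-transferred, cells incubated at 37 °C for at least 48 hr. Growth read as ATP-dependent luminescence (CellTiter-Glo, 30 min at RT).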
TDP1 cell CPT: DT40-hTDP1 cell growth loss with CPT. chicken DT40 Tdp1-/-;hTDP1 cells + 20 nM CPT, ATP luminescence, 48 h. AID 686979. 420,000 compounds, 12% hits. Potency, µM (doses to about 46.2 µM), inactives show at the top dose activity change, negative = growth inhibition, actives largely listed as inhibitors; note: potency is the fitted concentration of half-maximal effect; % is set by controls: 0 for no effect and ±100 for the full control effect; nearly all actives have a fitted effect of over 55% in size
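Cell growth measured by CellTiter-Glo luminescence after a minimum 48 h, 37 C compound exposure with 20 nM CPT in Tdp1-knockout DT40 cells stably expressing hTDP1, seeded 400/well; qHTS titration format.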
TGFb inhibitor: TGF-b pathway inhibition; HepG2 CAGA-GFP TGF-b/SMAD3 reporter, GFP fluorescence, 18 h; TGF-beta stimulated, 500 pg/mL final; Potency, µM (highest dose often 46.1 µM), for inactives: top-dose activity, negative = inhibition, usual class: inhibitors; 410,000 compounds, 1.2% hits; note: potency is the fitted concentration of half-maximal effect; % is set by controls: 0 for no effect and ±100 for the full control effect; nearly all actives have a fitted effect of over 65% in size
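Inhibition of TGF-beta-driven CAGA-GFP reporter expression in HEPG2 cells is measured by cellular GFP fluorescence after 18 h stimulation with 500 pg/mL recombinant TGF-beta in 1% FBS medium at 37 degrees C.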
TDP1 inh: TDP1 (human) enzyme inhibition. AID 485290. Potency, µM (titrated, usually from 130 µM), without a hit: at the top dose activity change, negative = inhibition, most hits filed as inhibitors. 350,000 compounds, 0.28% hits. Q9NUW8. recombinant TDP1, AlphaScreen DNA substrate cleavage; note: potency is the fitted concentration of half-maximal effect; % is set by controls: 0 for no effect and ±100 for the full control effect; nearly all actives have a fitted effect of over 40% in size
Target sequence (Q9NUW8 whole entry, looked up): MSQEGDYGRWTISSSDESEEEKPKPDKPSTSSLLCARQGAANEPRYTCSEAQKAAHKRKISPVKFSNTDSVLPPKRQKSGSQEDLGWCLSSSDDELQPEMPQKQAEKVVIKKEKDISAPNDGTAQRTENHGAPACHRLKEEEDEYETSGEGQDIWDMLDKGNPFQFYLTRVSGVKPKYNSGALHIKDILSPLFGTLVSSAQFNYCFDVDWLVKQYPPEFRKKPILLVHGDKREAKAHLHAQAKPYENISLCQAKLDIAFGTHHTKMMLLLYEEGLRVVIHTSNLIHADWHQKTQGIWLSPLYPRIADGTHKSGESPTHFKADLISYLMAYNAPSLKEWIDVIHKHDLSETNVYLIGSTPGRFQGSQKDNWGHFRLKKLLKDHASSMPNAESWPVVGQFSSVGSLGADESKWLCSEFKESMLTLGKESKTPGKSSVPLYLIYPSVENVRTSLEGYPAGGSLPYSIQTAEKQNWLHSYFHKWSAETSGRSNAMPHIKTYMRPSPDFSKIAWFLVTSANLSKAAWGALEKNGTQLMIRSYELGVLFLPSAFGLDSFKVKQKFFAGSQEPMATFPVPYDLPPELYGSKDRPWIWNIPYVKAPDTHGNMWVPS
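Signal: AlphaScreen proximity between streptavidin donor and anti-FITC acceptor beads on intact substrate. Reaction: Tdp1 1 nM, substrate 15 nM final, 5 min RT after 15 min compound preincubation.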
Starred values were filed as active, the others as inactive; ? = inconclusive; nt = no result shown; ! = a repeat was not active; [ ] = remark or other dose. Most compounds without a hit are left out; they make up all but 18% or so of the library. Unless noted, calls come from the whole dose curve; as a rule, active = well fitted curve in the direction sought with a large enough effect; inconclusive = small, poorly fitted or top-dose-only effect, or another doubt; inactive = no such curve, though single readings can be large; an effect the other way counts as inactive or inconclusive.

SMILES	HepG2 tox	IL1B secr inh	DT40 TDP1 no CPT	TDP1 cell CPT	TGFb inhibitor	TDP1 inh
CCOc1ccccc1N1CCN(C(=O)Nc2ccc(F)c(Cl)c2)CC1	-3%	-5	23µM*	?	4%	5%
COc1ccc(/C=N/Nc2cc(C)nc3ccccc23)cc1	-76%	-107*	?	?	?	0%
Cc1ccc(/C=C(\C#N)C(=O)NC(C)c2ccccc2)o1 (stereo not drawn)	-12%	?	-3%	0%	1%	5%[56.1 µM]
O=C(Nc1ccc(C(=O)OC[C@@H]2CCCN3CCCC[C@H]23)cc1)c1cccc(Br)c1	-25%	-6	18µM*	?	?	6%
Cc1nc(NCCN2CCOCC2)c2nnn(Cc3ccccc3Cl)c2n1	-1%	-2	-14%	-23%	20%	-7%
Cc1cc(C)n(-c2ccc(C(=O)NCc3cccs3)cc2)n1	0%	?	?	-27%	-2%	4%
Cc1cc(C)n2ncc(S(=O)(=O)c3ccccc3)c2n1	6%	15	11%	3%	14%	1%
COC(=O)c1sc2cccc(F)c2c1S(=O)(=O)Nc1ccc(N(C)C)cc1	-41%	nt	-22%	-5%	-15%	5%
CCC(C)(C)C1CCc2[nH]nc(C(=O)NN)c2C1 (stereo not drawn)	3%	-18	?	-22%	-22%	7%
Cc1ccc(N2CC(C)Cn3c2nc2c3c(=O)n(CC(=O)OCc3ccccc3)c(=O)n2C)cc1C (stereo not drawn)	-4%	10	18µM*	11µM*	7%	1%
CC(C)c1nc2sc3c(=S)nc[nH]c3c2c2c1CCC2	14%	41	23µM*	?	-13%	-3%
Cc1ccc(-n2cc(CN3CCN(Cc4nccn4C)CC3)c(-c3ccc(F)cc3)n2)cc1	-77%	?	?	?	?	11%
COCOc1cccc(CN2CCC2(C)C(=O)Nc2ccc(C)c(O)c2)c1 (stereo not drawn)	-39%	-15	18µM*	26µM*	-1%	nt
O=C(c1cccn2c(=O)c3cc(Br)ccc3nc12)N1CCN(c2ccccn2)CC1	-78%	15	?	-30%	0%	4%
COc1ccc(C)cc1NC(=O)Cc1csc(NC(=O)Nc2ccccc2OC)n1	-29%	39	16µM*	?	?	nt
N#CC1(NC(=O)Cn2ncc(Cl)c(Cl)c2=O)CCCCC1	-4%	-103*	7.3µM*	13µM*	-20%	nt
O=C(COC(=O)/C=C/c1ccc2ccccc2n1)NNC(=O)c1ccc([N+](=O)[O-])cc1	-10%	-53*	-9%	10%	-17%	-1%
Cc1cccc(N2CCN(C(=O)c3cn(C4CCCCC4)c(=O)c4c3c3ccccc3n4C)CC2)c1C	-1%	nt	16µM*	?	-28%	2%
Cc1csc(Cn2c(CN(C)C)nc3ccccc3c2=O)n1	-7%	-5	-10%	-15%	10%	2%
CC1(C(=O)NCc2ccccc2)CN(S(C)(=O)=O)CC(=O)N1CCc1ccc(O)cc1 (stereo not drawn)	nt	-6	23%	10%	nt	nt
O=C(Oc1cccc(C(=S)N2CCOCC2)c1)c1cc([N+](=O)[O-])cc([N+](=O)[O-])c1	-2%	0	-11%	0%	-13%	7%
O=C(O)C(=Cc1ccnc2ccccc12)C(=O)O	-47%	-11	-13%	-15%	-11%	nt
S=C(NCCc1ccccc1)Nc1ccc(Nc2ccccc2)cc1	-19%	?	?	16µM*	?	8%
Nc1ncnc2c1ncn2[C@@H]1O[C@H](C(=O)N[C@H](CO)Cc2ccc(O)cc2)[C@@H](O)[C@H]1O	2%	20	12%	3%	-5%	nt
COc1ccc(CNC(=S)N/N=C(/C)c2ccccc2)cc1	-19%	-11	?	-1%	-18%	11%
SMILES	HepG2 tox	IL1B secr inh	DT40 TDP1 no CPT	TDP1 cell CPT	TGFb inhibitor	TDP1 inh
O=C(c1ccco1)N1CCN(Cc2csc(-c3ccccc3Cl)n2)CC1	1%	-1	21µM*	?	-10%	9%
COc1cc(CC(=O)OCC(=O)N2CCCCC2C)cc(OC)c1OC (stereo not drawn)	-18%	-5	-16%	1%	-22%	0%
COc1ccc(NCc2cc3cc4c(cc3n(CC(=O)Nc3ccc(C)cc3)c2=O)OCO4)cc1	-25%	nt	nt	nt	-6%	8%
Fc1ccc(CCNC(=S)Nc2ccc(F)c(Cl)c2)cc1	-64%	-83*	?	18µM*	?	-1%
O=C(CN(C(=O)CCC(=O)Nc1ccccn1)c1ccc(F)cc1)NCc1ccc(F)cc1	-36%	12	?	-3%	6%	nt
O=C(Nc1ccncc1)C1COc2ccccc2O1 (stereo not drawn)	1%	-10	-30%	?	-8%	2%
Cc1ccc2cccc(NC(=O)c3cccc4c(Br)cccc34)c2n1	0%	nt	nt	nt	16%	3%
Cc1cc(C)c(NC(=O)CNC(=O)c2cc(C3CC3)nc3c2cnn3C(C)C)c(C)c1	-60%	-21	18µM*	?	-22%	nt
COCCCNC(=O)c1oc2c(c1C)-c1nn(Cc3ccc(Cl)cc3)cc1CC2	-21%	nt	18µM*	23µM*	-18%	3%
Cc1ccc(-c2[nH]ncc2/C=N/n2c(COc3ccccc3)nc3ccccc3c2=O)cc1	14µM*	-92*	?	?	10µM*	-1%
COc1ccc(-n2c(CNC(=O)c3ccc(OC)cc3OC)nnc2SC)cc1	nt	nt	-24%	16%[9.04 µM]	nt	nt
CCC(C)CCN1C(Nc2ccccc2)=NC[C@@H]1Cc1ccccc1 (stereo partly drawn)	-23%	?	16µM*	21µM*	?	nt
CCOc1ccc2cc(-c3nnc(Nc4ccccc4F)s3)c(=O)oc2c1	-3%	nt	?	?	33%	1%[12.3 µM]
COc1ccc(Cc2nnc(SCC(=O)Nc3ccc(N4CCOCC4)cc3)o2)cc1	21%	-5	-9%	-14%	3%	5%[0.0935 µM]
Cc1ccc(CN2CCSc3ccc(C(=O)NCCCN4CCOCC4)cc32)cc1	8%	-51*	?	21µM*	1%	10%
